Reference: paper PMC4102417

test system: murine 3T3 fibroblasts; experiment: primary screen, percent viability or growth; higher = less effect of the substance
Protocol: Similarly, for measuring the cytotoxicity concentration (CC50) for 3T3 fibroblast cells, cultures were incubated with drugs for 72 hours and developed using Alamar Blue (Alamar Biosciences Inc, Sacramento, CA) as previously described.

Structure (SMILES) | Mammalian (3T3) cell % growth at 10 uM
COc1ccc(-c2coc3cc(O)ccc3c2=O)c(O)c1O | 1.4%
COC(=O)C1=C(C)NC(C)=C(C(=O)OCCN(C)Cc2ccccc2)C1c1cccc([N+](=O)[O-])c1 (stereo not shown) | 99.8%
N#Cc1nn(-c2c(Cl)cc(C(F)(F)F)cc2Cl)c(N)c1S(=O)C(F)(F)F (stereo not shown) | 100%
O=c1cc(-c2ccccc2)oc2c(O)c(O)ccc12 | 72.6%
O=C(O)/C=C/c1ccc(O)c(O)c1 | 2.5%
CCc1nc(N)nc(N)c1-c1ccc(Cl)cc1 | 97.6%
Oc1ccc(O)cc1 | 93.9%
O=C(O)CC[N+](=O)[O-] | 88.6%
COc1ccc2cc3[n+](cc2c1OC)CCc1cc2c(cc1-3)OCO2 | 75.8%
COc1cc(-c2cc(=O)c3c(O)c(OC)c(OC)c(OC)c3o2)cc(OC)c1OC | 4%
Cc1cccc2c3c(ccc12)C1=C(C(=O)C3=O)[C@@H](C)CO1 | 77.1%
CC(C)c1c(O)ccc2c1CC[C@H]1C(C)(C)CCC[C@]21C | 67.4%
COc1cccc(O)c1O | 1.2%
C[C@H]1COC2=C1C(=O)C(=O)c1c2ccc2c1CCCC2(C)C | 87%
CCCCCCCC/C=C/CCCCCCCCOP(=O)([O-])OCC[N+](C)(C)C | 93.7%
CC12CCC3C(CCC4CC(O)CCC43C)C1CCC2=O (stereo not shown) | 100%
COc1cc(O)c(C(=O)/C=C/c2ccc(OC)c(O)c2)c(OC)c1 | 6%
CCCCCC(=O)O[C@]1(C(C)=O)CC[C@H]2[C@@H]3CCC4=CC(=O)CC[C@]4(C)[C@H]3CC[C@@]21C | 100%
O[C@H]1[C@H]2c3cc4c(cc3CN3CCC(=C[C@@H]1O)[C@H]23)OCO4 | 29.6%
CCN(CC)Cc1cc(Nc2ccnc3cc(Cl)ccc23)ccc1O | 24.4%

Structure (SMILES) | Mammalian (3T3) cell % growth at 10 uM
COc1c(O)cc2oc3cc(O)c(CC=C(C)C)c(O)c3c(=O)c2c1CC=C(C)C | 5.5%
N=C(N)c1ccc(OCCCCCOc2ccc(C(=N)N)cc2)cc1.O=S(=O)(O)CCO | 94.8%
COC1=CC(=O)C(O)=C/C1=C\C=C\c1ccccc1 | 0.8%
COC(=O)C1(C)CCC2(C)CCC3(C)C4=CC=C5C(=CC(=O)C(O)=C5C)C4(C)CCC3(C)C2C1 (stereo not shown) | 0.6%
CN(C)CCCN1c2ccccc2Sc2ccc(Cl)cc21 | 99.3%
CCC1(O)CC(O)c2c(cc3c(c2O)C(=O)c2c(O)ccc(O)c2C3=O)C1C(=O)OC (stereo not shown) | 46.5%
COc1c(-c2coc3cc4c(cc3c2=O)CC(O)C(C)(C)O4)ccc2c1C=CC(C)(C)O2 (stereo not shown) | 59%
Oc1ccc(/C=C\c2cc(O)cc(O)c2)cc1 | 24.8%
COc1cc(NC(C)CCCN)c2ncccc2c1.O=P(O)(O)O.O=P(O)(O)O (stereo not shown) | 91.1%
NC(=O)c1cc([N+](=O)[O-])cc([N+](=O)[O-])c1 | 97.2%
OCCN1CCN(CCCN2c3ccccc3Sc3ccc(Cl)cc32)CC1 | 66.6%
CN(C)C(=S)SSC(=S)N(C)C | 0.3%
COc1c2c(cc3occ(-c4ccc5c(c4)OCO5)c(=O)c13)OC(C)(C)C=C2 | 68.2%
CSc1ccc2c(c1)N(CCC1CCCCN1C)c1ccccc1S2 (stereo not shown) | 45.7%
CC(C1OC(C)(C)C(O)C1O)C1CCC2(C)C3=CCC4C(C)(C)C(=O)CCC4(C)C3CCC12C (stereo not shown) | 92.7%
C=CC(C)(O)CCC1C(=C)CC(OC(C)=O)C2C(C)(C)CCCC12C (stereo not shown) | 63.7%
Nc1ccn([C@@H]2O[C@H](CO)[C@@H](O)[C@@H]2O)c(=O)n1 | 48.4%
CNCCC=C1c2ccccc2CCc2ccccc21 | 100%
CCCCCCc1ccc(O)cc1O.Nc1c2ccccc2nc2ccccc12 | 53.7%
CCN(CC)CCOc1ccc2c(c1)C(=O)c1cc(OCCN(CC)CC)ccc1-2 | 89%
